Results reported in ChEMBL document CHEMBL3988442, “University of Dundee, Small-Polar-MMV Screening Library” (2021).
Screen size: about 48,000 compounds; about 13,000 (27%) showed an effect of 50% or more. Some of the results follow.

Test system: Wolbachia pipientis
Assay: Anti-Wolbachia Cell-Based Screen
Format: functional
Design: scale not given: in the data most compounds retested in dose-response had high values
Conditions: 5 µM

Structure (SMILES) | Percent Effect
O=C(O)C(F)(F)F.O=S(=O)(C1CC1)N1CCC2(CN(c3ccccn3)C2)C1 | 2.12%
Cc1ccc(C)c(OC(C)C(=O)Nc2cccnc2)c1 (stereo not drawn) | -35.64%
Cc1cnccc1CN1C[C@@H](O)[C@H](Oc2cccc(F)c2)C1 | -1.659%
CC(C)c1nccn1CCCNC(=O)c1ccc(-c2cnn(C)c2)nc1 | 3.735%
CC(=O)N(Cc1ncc(C)o1)C1CCN(Cc2ccccc2C#N)C1 (stereo not drawn) | 110%
CC(C)N(C)Cc1nnc2n1CCCN(c1cnccn1)C2 | 115.4%
Cc1cnn(CC2CCCN2C(=O)c2ccc3[nH]c(=O)[nH]c3c2)c1 (stereo not drawn) | 143.3%
Cc1ncsc1CN1C[C@H]2CC[C@@H]1CN(Cc1ccccc1)C2 | 1.915%
COc1ccc(CNC(C)c2ccc3[nH]c(=O)[nH]c3c2)cc1 (stereo not drawn) | 1.768%
O=C(C[C@@H]1COC[C@H]2CN(Cc3ccc(F)cc3)C[C@@H]12)N1CCOCC1.O=C(O)C(F)(F)F | 19.83%
CNC(=O)c1n[nH]c2c1C(c1cccc3c1OC(C)(C)C3)CC(=O)N2 (stereo not drawn) | 27.3%
COc1ccc(S(=O)(=O)N2CC(CC(=O)O)c3ccccc32)cc1 (stereo not drawn) | -7.807%
O=C(c1cnc[nH]1)N1CCC(Oc2cccnc2)CC1 | -5.216%
CC(C)NC(=O)CC(C)NC(=O)N(C)Cc1cc(Cl)cn1C (stereo not drawn) | -3.888%
Cc1cc(C)n(-c2cc(N3CCN(C(=O)C(C)(C)C)CC3)nc(C)n2)n1 | -2.343%
CCCN1CCCN(C(=O)C(CC)N2CCCC2=O)CC1 (stereo not drawn) | -5.426%
CC(=O)N1CCC(c2nnc3ccc(C(=O)NCC(C)C)cn23)C1 (stereo not drawn) | -18.5%
COc1cc(CN(C)C(=O)NCc2cccc3c2OCO3)ccc1SC | -31.12%
N[C@H]1CN(C(=O)CCc2cc(Cl)no2)C[C@@H]1c1ccccc1 | 0.8182%
Cc1cccc(CS(=O)(=O)Cc2ccn(C)c(=O)c2)c1 | -8.677%
Cc1nc(CN(C)C2CCN(Cc3nc4c(F)cccc4[nH]3)C2)no1 (stereo not drawn) | 95.7%
CCc1noc(C(C)N(C)CC(=O)Nc2ccc(C)cc2)n1 (stereo not drawn) | 3.049%
CC(C)CCOCCNC(=O)Nc1ccc(F)c(C(N)=O)c1 | 86.61%
COCC(C)NC(=O)c1cn(C(C)C)cc2c(=O)[nH]nc1-2 (stereo not drawn) | 106.6%

Structure (SMILES) | Percent Effect
CC1(C)CNC(=O)CN(C(=O)Cc2ccccc2)C1 | 98.91%
Cc1cc(NC2CCN(Cc3ccccn3)CC2)n2nc(C)c(C)c2n1 | 3.019%
O=C(c1cccnc1N1CCOC(c2ccc(F)cc2)C1)N1CCCC1 (stereo not drawn) | 5.755%
CC(C(=O)NCCCN1CCCCCC1=O)n1cncn1 (stereo not drawn) | -4.192%
CN(C)c1cc(NCc2cnc3n2CCN(CC2CC2)CC3)ncn1.O=C(O)C(F)(F)F | 3.56%
COc1cc(OC)c(CNC(=O)NCc2ccc(C#N)cc2)c(OC)c1 | 1.359%
Cc1noc(CCCC(=O)NC(C)c2nnc3n2CCCCC3)n1 (stereo not drawn) | -8.198%
CC(C)N(Cc1ccccn1)C(=O)CN(C)C(=O)c1cccs1 | 109.7%
COc1ccc(C)cc1CN1CCC(c2cc3ncccc3cn2)CC1.Cl | 107%
CS(=O)(=O)N1CCC(c2nnc(Cn3ccnc3)n2C2CC2)CC1 | -22.9%
Cc1cc(C(=O)NCc2ccccn2)no1 | 0.7911%
Cc1[nH]/c(=N\C(=O)c2csc(NC3CC3)n2)sc1C | 5.659%
O=C(Cc1cccnc1)N1CCCC(n2cncn2)C1 (stereo not drawn) | 106.6%
COCCN1CCc2ccccc2NCCC1=O | 80.29%
CCN(C)CC1CCN(C(=O)Nc2ccc(C)cc2)C1 (stereo not drawn) | -10.96%
O=C(NCCN1CCCCCC1=O)c1n[nH]c(=O)c2ccccc12 | -2.472%
Fc1cnc(N2CC[C@@H](N3CCOCC3)[C@@H]2Cc2ccccc2)nc1 | -1.587%
CCN(CC)S(=O)(=O)NC(=O)c1cc(C)n(-c2ccccc2)n1 | 6.675%
Cc1cn2nc(N3CCCC3CC(C)(C)C)sc2n1 (stereo not drawn) | 1.66%
O=C(c1cc2c(s1)CCC2)N1CCCC1Cn1cccn1 (stereo not drawn) | 111%
COc1ccccc1OC1(C(=O)O)CCN(c2nc(C)cnc2C)CC1 | -31.32%
CCC(O)Cn1nc(CCSC)nc1-c1ccc2c(c1)OCCO2 (stereo not drawn) | -7.02%
CC(CCc1cccn1C)NC(=O)Nc1cccn(C)c1=O (stereo not drawn) | -4.481%
O=c1[nH]nc(SCC2CCCO2)n1C1CC1 (stereo not drawn) | -2.947%

Structure (SMILES) | Percent Effect
CCC(NC(=O)Nc1ccc(OC)c(C)c1)c1ccncc1 (stereo not drawn) | -4.572%
CCOC(C)c1nc(CN2CCNCC2)cs1 (stereo not drawn) | 1.236%
COCCC(=O)N1CCC(c2ccc3c(NC(C)C)n[nH]c3n2)C1 (stereo not drawn) | 74.92%
COc1cccc2cc(CNCc3ccc(N4CCCC4)nc3)oc12 | 106.9%
Cc1nc2ccc(-n3ncnc3[C@@H]3CCCN3S(C)(=O)=O)cc2s1 | -0.8415%
CCc1nccn1C1CCCN(C(=O)c2ccc(N(C)C)nn2)C1 (stereo not drawn) | 8.431%
CC(CCO)Nc1cccc(C(F)(F)F)n1 (stereo not drawn) | -9.729%
Nc1nccc(N2CCC(Cc3ccccc3Cl)(C(=O)O)CC2)n1 | -23.92%
COc1cccc(CN(C)Cc2ccc(C#N)cc2)c1OC | -1.171%
N#Cc1ccc(CN2CCN(C(=O)c3cc(C4CC4)[nH]n3)CC2)cc1 | -3.632%
Cn1cccc1C(=O)NC1CCN(c2ccc(OC(F)(F)F)cc2)CC1 | -13.65%
Cc1cc(-c2ccnn2C)nc(C2CCCN(S(C)(=O)=O)C2)n1 (stereo not drawn) | 122.2%
CC1(C(=O)NCc2cccc(C(F)(F)F)c2)CCOCC1 | 102.7%
CCn1ncc(S(=O)(=O)N[C@@H]2CC[C@@H](n3ccnc3)[C@@H]2O)c1C | 136.9%
CN(C)c1cccc(C(=O)NCC2(O)CCOCC2)c1 | -18.41%
Cc1ccc(CN2CC[C@H]3OCC[C@@]3(COCC(=O)N(C)C)C2)s1.O=C(O)C(F)(F)F | -46.75%
O=C(c1ccccc1F)N1CC(c2nc(C3CC3)no2)C1 | 5.464%
COCC(NC(=O)NCc1cccc(Cl)c1)c1ccco1 (stereo not drawn) | 4.656%
CN(C)c1ncc(CNC2CC(=O)N(CCc3cccc(Cl)c3)C2)s1 (stereo not drawn) | 116.6%
COCc1nc(NCC2CCS(=O)(=O)C2)c2cnn(C)c2n1 (stereo not drawn) | 14.43%
CCOc1ccc(SCCS(=O)(=O)CC)cc1 | 102.3%
Cc1cnn(CC2CCCN2C(=O)c2cccc3c2OCO3)c1 (stereo not drawn) | -6.859%
O=C(N1CCOCC1)N1CCN(c2ccnc3ccsc23)CC1 | 30.34%
O=C(NCc1ccccc1CN1CCCC1)Nc1nncs1 | 6.886%

Structure (SMILES) | Percent Effect
COCCN1C(=O)CC(N2CCN(c3ccc(OC)cc3)CC2)C1=O (stereo not drawn) | 6.624%
Cn1nnc2c1C(COCC1CC1)CN(C(=O)Cc1ccccn1)C2 (stereo not drawn) | 3.096%
Cc1cc(NC(=O)CCN2CCCCC2Cn2cncn2)no1 (stereo not drawn) | 123.3%
COc1ncnc2c1CCN(Cc1nccs1)CC2.O=C(O)C(F)(F)F | 2.06%
Cc1ccc([C@@H]2CN(C(=O)c3cc[nH]c3)C[C@H]2NC(=O)C2CC2)cc1 | 18.05%
COc1ccc(OC2CCN(C(=O)c3ccc(C(C)=O)s3)CC2)cc1 | -8.42%
Cc1nc(CN2CCOC(CN(C)c3cccnn3)C2)cs1 (stereo not drawn) | 1.717%
Cc1nc(C)n(C2CCCN(C(=O)CCOC(C)C)C2)n1 (stereo not drawn) | 104.7%
COc1cccc(CNC(=O)N2CCCC(Cn3cc(CN)nn3)C2)c1 (stereo not drawn) | -31.64%
CC(C)NC(=O)Nc1ccc(CNCc2ccc(OC(F)F)cc2)cc1 | 126.1%
CCc1nnc(S(=O)(=O)Cc2cc(Cl)c3c(c2)OCO3)n1C | -5.495%
CCCNC(=O)CNc1cc(C#N)ccc1OCC | -1.533%
COC(=O)[C@@H]1C[C@@H](NC(=O)CN2C(=O)N(C)Cc3ccccc32)CN1C | -9.28%
COCc1nn(C)c2c1CN(Cc1cnn(C)c1)CC2.O=C(O)C(F)(F)F | -20.95%
CN(C)CCOCc1nnc2n1CCN(Cc1ccco1)C2.O=C(O)C(F)(F)F.O=C(O)C(F)(F)F | -14.14%
CCc1c(C)sc(NC(=O)CN2CCOCC2)c1C(=O)OC | 123.3%
Cc1cc(C)c2cc(CNCc3cccnc3)c3nn(C)c(=O)n3c2c1 | 113.3%
CCN1Cc2cc(F)ccc2N(C(=O)C2CCC2)CCC1=O | 113.5%
Cc1ccc(CCC(=O)N2CCOCC2)cc1Cl | -2.511%
Cc1nc(CN2C[C@@H]3CN(C(=O)c4ccco4)C[C@@H]3C2=O)cs1.O=C(O)C(F)(F)F | -11.8%
Cc1ccc(F)c(NCC(C)(C)S(C)(=O)=O)c1 | -3.079%
